Laboratory results taken from PubChem BioAssay (NCI).
Compounds without any hit were thinned out: in the full panel of roughly 83,000, 20% have a hit.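 Treatment: one concentration, 48 hours, 96-well format. Scoring: percent growth, with anything below 10 considered active.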

How the values were obtained:
Assay in all cases: NCI-60 one-dose screen, 48 h (100 = growth as untreated, 0 = no growth, -100 = all killed)
NCI-H460 lung = conditions: 10 µM unless noted
786-0 renal = conditions: 10 µM unless noted
DU-145 prostate = conditions: 10 µM unless noted
MDA-MB-231 breast = conditions: 10 µM unless noted
SF-268 CNS = conditions: 10 µM unless noted
SF-539 CNS = conditions: 10 µM unless noted
HCT-15 colon = conditions: 10 µM
HT29 colon = conditions: 10 µM unless noted
SNB-19 CNS = conditions: 10 µM unless noted
UACC-62 melanoma = conditions: 10 µM unless noted
SK-MEL-28 melanoma = conditions: 10 µM unless noted
SN12C renal = conditions: 10 µM unless noted
UO-31 renal = conditions: 10 µM unless noted
TK-10 renal = conditions: 10 µM unless noted
HL-60(TB) leukemia = conditions: 10 µM unless noted
T-47D breast = conditions: 10 µM unless noted
MDA-MB-435 melanoma = conditions: 10 µM unless noted
SW-620 colon = conditions: 10 µM unless noted
MCF7 breast = conditions: 10 µM unless noted
KM12 colon = conditions: 10 µM unless noted

Measured: growth

CC1COC(=O)C1 (stereo not drawn)
inactive: NCI-H460 lung 102% | 786-0 renal 95.1% | DU-145 prostate 104% | MDA-MB-231 breast 120% | SF-268 CNS 109% | SF-539 CNS 96.4% | HCT-15 colon 105% | HT29 colon 98.2% | SNB-19 CNS 105% | UACC-62 melanoma 106% | SK-MEL-28 melanoma 103% | SN12C renal 98.4% | UO-31 renal 90.4% | TK-10 renal 100% | HL-60(TB) leukemia 105% | T-47D breast 95.5% | MDA-MB-435 melanoma 102% | SW-620 colon 97.8% | MCF7 breast 93.8% | KM12 colon 99.8%

Cc1ccc(C(=O)C2CN(C)CCC2(O)c2ccc(C)cc2)cc1 (stereo not drawn)
inactive: NCI-H460 lung 111% | 786-0 renal 113% | DU-145 prostate 117% | MDA-MB-231 breast 116% | SF-268 CNS 110% | HCT-15 colon 103% | HT29 colon 113% | SNB-19 CNS 118% | UACC-62 melanoma 117% | SK-MEL-28 melanoma 113% | SN12C renal 107% | UO-31 renal 99.6% | TK-10 renal 108% | HL-60(TB) leukemia 106% | T-47D breast 102% | MDA-MB-435 melanoma 106% | SW-620 colon 105% | MCF7 breast 98.1% | KM12 colon 109%

CNC(=O)O/N=C(/C)c1ccc(Cl)cc1
inactive: NCI-H460 lung 113% | 786-0 renal 90.7% | DU-145 prostate 114% | MDA-MB-231 breast 120% | SF-268 CNS 110% | SF-539 CNS 125% | HT29 colon 99.1% | SNB-19 CNS 112% | UACC-62 melanoma 114% | SK-MEL-28 melanoma 105% | SN12C renal 105% | UO-31 renal 83.8% | TK-10 renal 91.6% | HL-60(TB) leukemia 92.1% | T-47D breast 91.8% | MDA-MB-435 melanoma 98.3% | SW-620 colon 117% | MCF7 breast 96.6% | KM12 colon 114%
